Laboratory results as given in PubChem BioAssay AID2533 (National Center for Advancing Translational Sciences (NCATS), 2010).
Several values for one entry are separate records, joined by “and”; a condition that tells them apart may be missing. Equal values may be shown once. Results filed as inconclusive are left out. A call without a number means that no potency is given here. Some structures have more than one record in an assay (separate samples or runs), and their calls can disagree. Activity calls are given as the source filed them. The call rests on the fitted dose curve; in most records, active means well fitted activation curve with a large enough effect; inconclusive means small, poorly fitted or top-dose-only effect; inactive means flat fitted curve, though single readings scatter.

molecular target: Pyruvate kinase PKM (Homo sapiens) (UniProt P14618); experiment: Confirmation Concentration-Response Assay for Activators of Human Muscle isoform 2 Pyruvate Kinase: for Probe SAR; conditions: purified PKM2, ATP generation, Kinase-Glo luminescence; series mostly up to 57.5 µM; further: nearly all actives have a fitted effect of over 60% in size
Text: NIH Chemical Genomics Center [NCGC]
Matthew G. Vander Heiden, M.D., Ph.D. [Harvard Medical School, 77 Avenue Louis Pasteur, Boston, MA 02115]
Human pyruvate kinase muscle 2 (hPK-M2) enzyme was supplied as a highly purified (>95% pure) preparation from Harvard Medical School and assayed for its ability to generate ATP from ADP using phosphoenolpyruvate (PEP) as a substrate. ATP generation was detected in a coupled reaction by luciferase-mediated luminescence, an ATP-dependent process. […] The enzyme was assayed at an intermediate level of activity to screen for both inhibitors and activators.
NCGC Assay Protocol Summary:
Three uL of substrate mix (at r.t.) in assay buffer (50 mM Imidazole pH7.2, 50 mM KCl, 7 mM MgCl2, 0.01% Tween 20, 0.05% BSA) was dispensed into white solid bottom 1,536 well microtiter plates so that the final concentrations of substrates in the assay were 0.1 mM ADP and 0.5 mM PEP. 23 nL of compound were delivered by a pin tool and 1 uL of enzyme mix (final concentration of 0.1 nM) in assay buffer (4 degree Celsius) was added. Plates were incubated at room temperature for 1 hour. Two uL of detection mix (Kinase-Glo, Promega; at 4 degree Celsius protected from light) was added and luminescence read by a ViewLux (Perkin Elmer) at 1 second exposure/plate. Data were normalized to the uninhibited (column 3) and AC100 inhibition (no enzyme in column 2). To monitor activation, the first column contained a titration of the activator, NCGC00031955-03 (16-point 1:2 dilutions in duplicate starting at 57 uM) and the first 16 rows of column 4 contained 57 uM of NCGC00031955-03.
Potency means the concentration at half of the fitted maximal effect.

Chain of Pyruvate kinase PKM (Homo sapiens) (P14618 whole entry, looked up, canonical isoform): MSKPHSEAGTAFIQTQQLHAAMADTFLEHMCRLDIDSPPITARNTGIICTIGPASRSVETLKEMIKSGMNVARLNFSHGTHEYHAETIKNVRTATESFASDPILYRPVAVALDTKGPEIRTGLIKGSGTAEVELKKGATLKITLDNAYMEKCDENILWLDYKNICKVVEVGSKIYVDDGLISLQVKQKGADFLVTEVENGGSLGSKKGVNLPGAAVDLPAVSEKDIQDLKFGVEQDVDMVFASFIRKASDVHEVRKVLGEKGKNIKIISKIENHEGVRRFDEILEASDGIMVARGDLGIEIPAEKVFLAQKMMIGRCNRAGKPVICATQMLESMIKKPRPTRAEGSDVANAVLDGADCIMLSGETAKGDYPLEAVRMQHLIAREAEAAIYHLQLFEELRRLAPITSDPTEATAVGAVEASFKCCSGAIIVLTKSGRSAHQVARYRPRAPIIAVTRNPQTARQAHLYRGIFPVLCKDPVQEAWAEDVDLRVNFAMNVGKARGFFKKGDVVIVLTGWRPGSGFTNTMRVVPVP

Compound	Potency
O=C1c2ccccc2C(=O)N1c1cccc2cccnc12	inactive
Cc1ccc(NS(=O)(=O)c2ccc3c(c2)CCC(C)(C)O3)cc1C	inactive
Cc1ccc(Nc2c(-c3ccsc3)nc3c(C)cccn23)cc1	inactive
Cc1ccc(NS(=O)(=O)c2ccc3c(c2)CCC(=O)N3)cc1	5.8 µM (active)
O=C1CCc2cc(S(=O)(=O)Nc3ccc(F)c(Cl)c3)ccc2N1	0.291 µM (active)
CC(=O)Nc1cccc(S(=O)(=O)N2CCN(S(=O)(=O)c3ccc4c(c3)OCCO4)CC2)c1	1.03 µM (active)
O=C1c2ccccc2C(=O)N1c1noc2ccccc12	inactive
COc1cccc(N2C(=O)c3ccccc3C2=O)n1	inactive
COC(=O)c1ccccc1S(=O)(=O)Nc1ccc(OC)cc1	inactive
O=C1CCc2cc(S(=O)(=O)Nc3cccc(F)c3)ccc2N1	0.919 µM (active)
O=S1(=O)N=C(Oc2ccc(Cl)cc2)c2ccccc21	inactive
O=C1c2ccccc2C(=O)N1c1cc(=O)c2ccccc2[nH]1	inactive
Cc1ccc(NS(=O)(=O)c2cc3c(cc2F)NC(=O)CC3)cc1C	0.73 µM (active)
Cc1cc(NS(=O)(=O)c2ccc3c(c2)CCC(=O)N3)ccc1F	0.461 µM (active)
O=C1CCc2cc(Cl)c(S(=O)(=O)Nc3ccc(Cl)c(Cl)c3)cc2N1	0.073 µM (active)
Nc1ccc(S(=O)(=O)N2CCN(S(=O)(=O)c3ccc4c(c3)OCCO4)CC2)cc1	0.366 µM (active)
COc1cc(F)c(S(=O)(=O)N2CCN(S(=O)(=O)c3cccc(NC(C)=O)c3)CC2)c(F)c1	3.26 µM (active)
O=C1NS(=O)(=O)c2ccccc21	inactive
COc1cccc(OC2=NS(=O)(=O)c3ccccc32)c1	inactive
Nc1cc(S(=O)(=O)N2CCN(S(=O)(=O)c3ccc4c(c3)OCCO4)CC2)ccn1	3.26 µM (active)

Compound	Potency
Cc1ccc(OC2=NS(=O)(=O)c3ccccc32)cc1	inactive
COc1ccccc1NS(=O)(=O)c1ccc2c(c1)CCC(=O)N2	20.6 µM (active)
COc1ccc(NS(=O)(=O)c2ccccc2)cc1NS(=O)(=O)c1ccccc1	inactive
O=C1CCc2cc(S(=O)(=O)Nc3ccc4ccccc4c3)ccc2N1	5.17 µM (active)
O=C1CCc2cc(S(=O)(=O)Nc3cccc4ccccc34)ccc2N1	13 µM (active)
O=C1c2ccccc2C(=O)N1c1cccc2ccncc12	inactive
Cc1ccc2nc(-c3ccc(C)o3)c(Nc3ccccc3)n2c1	inactive
O=C1CCc2cc(S(=O)(=O)Nc3ccc(F)cc3)ccc2N1	6.51 µM (active)
Cc1ccc(NS(=O)(=O)c2ccc3c(c2)n(C)c(=O)n3C)cc1C	1.46 µM (active)
O=C1c2ccccc2C(=O)N1c1cccc(=O)[nH]1	inactive
Cc1ccc(Nc2c(-c3ccsc3)nc3cccc(C)n23)cc1	inactive
COc1ccc(OC2=NS(=O)(=O)c3ccccc32)cc1	inactive
Cc1cc2c(s1)c1cnn(Cc3ccccc3F)c(=O)c1n2C	inactive and 231 nM (active)
Cc1ccc(NS(=O)(=O)c2cc3c(cc2-c2ccco2)NC(=O)CO3)cc1C	9.19 µM (active)
O=C1CCc2cc(S(=O)(=O)Nc3ccccc3-c3ccccc3)ccc2N1	inactive
O=C1CCc2cc([S+](=O)([O-])Nc3ccc(N[S+](=O)([O-])c4ccc5c(c4)CCC(=O)N5)cc3)ccc2N1	inactive
O=C1c2ccccc2C(=O)N1c1ccc2ncccc2c1	inactive
O=S1(=O)N=C(Oc2cccc3ccccc23)c2ccccc21	inactive
CCCCN1C(=O)c2ccccc2C1=O	inactive
Cc1ccc(NS(=O)(=O)c2ccc3c(c2)CCC(=O)N3)cc1C	0.651 µM (active)
